# Targets with a hit are over-represented here; the source holds about 7,900 in all. About 0.6% of all pairs of compound and target were hits. A number with no mark means an inactive call.
# Experiments:
# Experiment in all cases: log2 fold change, soluble protein after heating vs DMSO (PISA); higher = thermal stabilisation; K562 cells, 10 uM, 30 min; active = over 0.2 and 3.5 SD of the protein, either way, in both replicates (recomputed)
# [1] = compound: CC1=C(C=C(C=C1)NC(=O)C2=CC(=CC=C2)C(C)(C)C#N)NC3=CC4=C(C=C3)N=CN(C4=O)C
# Procedure, shortened: (§1)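 Soluble protein was quantified by TMTpro 16plex LC-MS/MS after channel sums were equalised. It was obtained as the supernatant after 21,000xg for 90 min from pooled aliquots of K562 cells (2×10^6 cells/mL, 10 μM compound, 30 min) heated for 3 min across 48°C-58°C and extracted in PBS with 0.5% NP-40 at 4°C. Thermal stability values are relative to control samples and come from duplicates. They are given as log2 fold changes.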
# [2] = compound: CC1=C(C=C(C=C1)NC(=O)C2=CC(=CC=C2)N(C)C)NC(=O)C3=CC=C(C=C3)O
# Procedure, shortened: as §1
# [3] = compound: CC1=CC=C(C=C1)SC2=C3C=C(SC3=CN=C2)C(=O)N
# Procedure, shortened: as §1
# [4] = compound: CC1=NC(=CC=C1)C2=C(N=C(N2)C(C)(C)C)C3=CC4=NC=CN=C4C=C3
# Procedure, shortened: as §1
# Nexturastat A = compound: CCCCN(Cc1ccc(C(=O)NO)cc1)C(=O)Nc1ccccc1 [Nexturastat A]
# Procedure, shortened: as §1
# vemurafenib = compound: CCCS(=O)(=O)Nc1ccc(F)c(C(=O)c2c[nH]c3ncc(-c4ccc(Cl)cc4)cc23)c1F [vemurafenib]
# Procedure, shortened: as §1
# [5] = compound: CCCS(=O)(=O)Nc1ccc(F)c(C(=O)c2c[nH]c3ncc(Cl)cc23)c1F
# Procedure, shortened: as §1
# [6] = compound: CCCc1cc(C)[nH]c(=O)c1CNC(=O)c1cc(-c2ccnc(N3CCN(C)CC3)c2)cc2c1cnn2C(C)C
# Procedure, shortened: as §1
# givinostat = compound: CCN(CC)Cc1ccc2cc(COC(=O)Nc3ccc(C(=O)NO)cc3)ccc2c1 [givinostat]
# Procedure, shortened: as §1
# barasertib = compound: CCN(CCCOc1ccc2c(Nc3cc(CC(=O)Nc4cccc(F)c4)[nH]n3)ncnc2c1)CCOP(=O)(O)O [barasertib]
# Procedure, shortened: as §1
# Sequence of UniProt Q96DM3 (Q96DM3 whole entry, looked up): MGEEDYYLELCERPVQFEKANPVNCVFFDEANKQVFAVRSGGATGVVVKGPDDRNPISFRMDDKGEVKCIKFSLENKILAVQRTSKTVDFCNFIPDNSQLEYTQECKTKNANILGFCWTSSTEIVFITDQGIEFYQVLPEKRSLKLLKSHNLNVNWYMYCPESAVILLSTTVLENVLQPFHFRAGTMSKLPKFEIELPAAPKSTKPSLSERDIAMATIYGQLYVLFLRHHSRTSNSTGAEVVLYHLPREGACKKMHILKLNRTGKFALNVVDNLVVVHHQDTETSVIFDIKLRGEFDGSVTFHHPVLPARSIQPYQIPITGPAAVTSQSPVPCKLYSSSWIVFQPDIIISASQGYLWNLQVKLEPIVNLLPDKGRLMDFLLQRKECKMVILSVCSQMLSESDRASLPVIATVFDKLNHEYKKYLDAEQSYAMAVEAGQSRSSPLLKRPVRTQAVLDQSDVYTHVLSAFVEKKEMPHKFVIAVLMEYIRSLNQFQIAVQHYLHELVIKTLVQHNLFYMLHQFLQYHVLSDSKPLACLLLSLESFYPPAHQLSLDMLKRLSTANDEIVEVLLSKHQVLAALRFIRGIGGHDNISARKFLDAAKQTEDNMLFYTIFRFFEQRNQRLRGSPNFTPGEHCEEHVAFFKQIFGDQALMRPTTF
# Sequence of UniProt Q9NPQ8 (Q9NPQ8 whole entry, looked up): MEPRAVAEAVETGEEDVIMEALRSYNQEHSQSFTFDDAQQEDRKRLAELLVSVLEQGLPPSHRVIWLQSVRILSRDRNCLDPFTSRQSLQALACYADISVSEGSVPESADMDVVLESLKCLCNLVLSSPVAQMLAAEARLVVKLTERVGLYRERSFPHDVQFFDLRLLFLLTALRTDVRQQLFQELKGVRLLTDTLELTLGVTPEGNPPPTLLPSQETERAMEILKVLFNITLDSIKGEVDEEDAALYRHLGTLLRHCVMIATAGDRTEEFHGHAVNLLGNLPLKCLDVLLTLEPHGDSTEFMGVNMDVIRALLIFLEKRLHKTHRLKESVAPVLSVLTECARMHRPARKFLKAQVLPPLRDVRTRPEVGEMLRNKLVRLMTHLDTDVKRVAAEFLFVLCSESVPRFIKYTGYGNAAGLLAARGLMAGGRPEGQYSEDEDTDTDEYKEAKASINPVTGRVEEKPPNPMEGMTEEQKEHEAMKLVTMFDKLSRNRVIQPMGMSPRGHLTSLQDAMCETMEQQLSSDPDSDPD
# Sequence of UniProt P63208 (P63208 whole entry, looked up): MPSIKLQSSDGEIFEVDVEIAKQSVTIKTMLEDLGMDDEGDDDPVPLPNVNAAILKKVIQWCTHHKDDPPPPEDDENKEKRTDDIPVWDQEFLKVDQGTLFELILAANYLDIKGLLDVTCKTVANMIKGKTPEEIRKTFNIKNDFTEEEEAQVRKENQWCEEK
# Sequence of UniProt O00584 (O00584 whole entry, looked up): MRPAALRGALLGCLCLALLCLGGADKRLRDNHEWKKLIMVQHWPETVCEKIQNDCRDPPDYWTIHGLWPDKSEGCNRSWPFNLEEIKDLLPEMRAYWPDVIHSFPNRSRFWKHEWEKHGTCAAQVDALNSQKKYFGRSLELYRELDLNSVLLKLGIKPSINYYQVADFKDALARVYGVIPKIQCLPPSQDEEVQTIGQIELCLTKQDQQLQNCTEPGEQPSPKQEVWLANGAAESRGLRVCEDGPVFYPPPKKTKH
# Sequence of UniProt P41440 (P41440 whole entry, looked up): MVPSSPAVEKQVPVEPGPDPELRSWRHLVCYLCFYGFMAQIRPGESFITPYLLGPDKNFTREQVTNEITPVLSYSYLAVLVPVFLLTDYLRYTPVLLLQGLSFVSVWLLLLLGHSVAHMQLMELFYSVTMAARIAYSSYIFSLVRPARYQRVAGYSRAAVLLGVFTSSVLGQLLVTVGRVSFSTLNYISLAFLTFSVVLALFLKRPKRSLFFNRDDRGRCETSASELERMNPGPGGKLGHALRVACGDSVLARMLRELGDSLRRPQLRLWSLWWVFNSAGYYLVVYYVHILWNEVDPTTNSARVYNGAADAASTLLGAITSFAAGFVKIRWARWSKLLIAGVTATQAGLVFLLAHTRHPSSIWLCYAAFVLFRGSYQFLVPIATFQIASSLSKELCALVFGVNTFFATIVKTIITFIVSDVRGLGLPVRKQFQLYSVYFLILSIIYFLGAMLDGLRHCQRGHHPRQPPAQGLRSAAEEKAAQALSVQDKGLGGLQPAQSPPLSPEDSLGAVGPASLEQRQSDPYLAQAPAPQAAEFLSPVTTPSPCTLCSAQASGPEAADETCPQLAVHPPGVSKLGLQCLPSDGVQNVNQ
# Sequence of UniProt P61586 (P61586 whole entry, looked up): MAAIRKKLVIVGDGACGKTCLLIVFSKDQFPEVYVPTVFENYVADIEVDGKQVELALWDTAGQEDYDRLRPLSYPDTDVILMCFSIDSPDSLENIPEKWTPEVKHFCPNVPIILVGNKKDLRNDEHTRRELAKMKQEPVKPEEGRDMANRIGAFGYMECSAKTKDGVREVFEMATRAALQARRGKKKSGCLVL
# Sequence of UniProt Q15418 (Q15418 whole entry, looked up): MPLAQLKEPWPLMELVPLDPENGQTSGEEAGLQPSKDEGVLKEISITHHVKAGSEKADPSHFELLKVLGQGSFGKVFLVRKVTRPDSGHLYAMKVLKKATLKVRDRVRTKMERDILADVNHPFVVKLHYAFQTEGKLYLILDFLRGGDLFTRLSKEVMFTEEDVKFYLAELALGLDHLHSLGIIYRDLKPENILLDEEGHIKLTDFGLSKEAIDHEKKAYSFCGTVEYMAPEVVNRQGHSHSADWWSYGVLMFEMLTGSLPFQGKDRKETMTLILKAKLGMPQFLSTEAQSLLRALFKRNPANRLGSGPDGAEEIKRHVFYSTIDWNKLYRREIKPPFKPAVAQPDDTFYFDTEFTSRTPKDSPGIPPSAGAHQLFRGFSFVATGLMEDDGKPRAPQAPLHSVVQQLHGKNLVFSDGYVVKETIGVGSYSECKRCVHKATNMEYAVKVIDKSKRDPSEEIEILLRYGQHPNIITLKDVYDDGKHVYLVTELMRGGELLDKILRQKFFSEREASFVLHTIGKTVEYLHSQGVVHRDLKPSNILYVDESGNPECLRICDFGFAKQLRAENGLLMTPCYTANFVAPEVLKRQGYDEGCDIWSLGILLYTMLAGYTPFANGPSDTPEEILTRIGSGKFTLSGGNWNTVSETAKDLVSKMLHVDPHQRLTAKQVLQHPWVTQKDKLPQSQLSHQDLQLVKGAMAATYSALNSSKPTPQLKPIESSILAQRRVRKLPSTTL
# Sequence of UniProt Q96EV2 (Q96EV2 whole entry, looked up): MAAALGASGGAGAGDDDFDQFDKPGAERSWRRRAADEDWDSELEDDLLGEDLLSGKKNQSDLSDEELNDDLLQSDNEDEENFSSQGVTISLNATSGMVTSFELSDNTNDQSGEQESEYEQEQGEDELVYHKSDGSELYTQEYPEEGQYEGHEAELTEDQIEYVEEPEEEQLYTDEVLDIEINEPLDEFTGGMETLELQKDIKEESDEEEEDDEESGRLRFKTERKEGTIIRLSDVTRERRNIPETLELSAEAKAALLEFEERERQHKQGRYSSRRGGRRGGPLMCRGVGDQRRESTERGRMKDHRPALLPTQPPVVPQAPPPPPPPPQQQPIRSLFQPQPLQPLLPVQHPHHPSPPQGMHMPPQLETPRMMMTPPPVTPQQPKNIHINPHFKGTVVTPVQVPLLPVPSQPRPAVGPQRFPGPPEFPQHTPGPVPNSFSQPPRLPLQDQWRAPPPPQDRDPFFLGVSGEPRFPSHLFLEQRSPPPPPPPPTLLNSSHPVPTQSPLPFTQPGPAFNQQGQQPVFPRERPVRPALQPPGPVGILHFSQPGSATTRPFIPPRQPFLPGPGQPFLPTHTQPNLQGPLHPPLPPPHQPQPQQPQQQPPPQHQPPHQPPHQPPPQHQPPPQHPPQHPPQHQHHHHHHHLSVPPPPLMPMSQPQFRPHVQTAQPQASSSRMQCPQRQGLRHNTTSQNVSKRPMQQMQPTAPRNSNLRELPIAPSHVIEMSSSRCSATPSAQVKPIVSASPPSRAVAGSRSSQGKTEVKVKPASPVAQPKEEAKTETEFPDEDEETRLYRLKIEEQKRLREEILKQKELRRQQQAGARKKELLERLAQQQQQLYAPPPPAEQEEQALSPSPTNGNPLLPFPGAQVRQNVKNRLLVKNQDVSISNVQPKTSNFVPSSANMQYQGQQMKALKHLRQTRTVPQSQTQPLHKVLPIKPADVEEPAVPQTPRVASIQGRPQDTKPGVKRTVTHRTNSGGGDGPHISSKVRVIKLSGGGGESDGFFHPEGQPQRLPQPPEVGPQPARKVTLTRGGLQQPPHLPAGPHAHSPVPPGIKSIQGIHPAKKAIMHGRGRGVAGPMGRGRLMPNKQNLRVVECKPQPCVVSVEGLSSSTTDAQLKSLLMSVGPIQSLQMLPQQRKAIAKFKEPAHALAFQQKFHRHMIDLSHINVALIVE
# Sequence of UniProt Q5T160 (Q5T160 whole entry, looked up): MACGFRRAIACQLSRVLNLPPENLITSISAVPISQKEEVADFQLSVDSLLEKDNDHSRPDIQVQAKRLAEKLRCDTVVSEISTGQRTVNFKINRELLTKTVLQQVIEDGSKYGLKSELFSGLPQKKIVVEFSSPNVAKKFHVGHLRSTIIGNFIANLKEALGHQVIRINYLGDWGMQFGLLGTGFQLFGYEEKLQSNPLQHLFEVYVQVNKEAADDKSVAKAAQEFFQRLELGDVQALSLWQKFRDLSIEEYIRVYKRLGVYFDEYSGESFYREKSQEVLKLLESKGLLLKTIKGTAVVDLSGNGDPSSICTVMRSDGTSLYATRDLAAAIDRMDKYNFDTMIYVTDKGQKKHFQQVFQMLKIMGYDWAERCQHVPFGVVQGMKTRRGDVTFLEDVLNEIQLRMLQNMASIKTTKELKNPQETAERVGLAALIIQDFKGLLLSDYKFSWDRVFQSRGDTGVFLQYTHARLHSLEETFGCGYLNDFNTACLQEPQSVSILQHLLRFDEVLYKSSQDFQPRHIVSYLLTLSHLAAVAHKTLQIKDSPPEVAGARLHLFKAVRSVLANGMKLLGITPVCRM
Target,log2 fold change [1],log2 fold change [2],log2 fold change [3],log2 fold change [4],log2 fold change (Nexturastat A),log2 fold change (vemurafenib),log2 fold change [5],log2 fold change [6],log2 fold change (givinostat),log2 fold change (barasertib)
RHOA (UniProt P61586),0.015,-0.073,0.047,0.061,0.039,-0.042,0.074,0.145,-0.032,0.026
RPS5 (UniProt P46782),0.012,0,0.001,-0.038,0.126,-0.034,-0.066,0.038,-0.014,-0.1
RBM8A (UniProt Q9Y5S9),-0.025,-0.024,-0.02,0.075,-0.069,0.024,-0.001,0.04,-0.032,0.043
RTF2 (UniProt Q9BY42),0,-0.028,0.019,0.04,0.004,0.129,0.044,-0.019,0.017,0.072
RPS18 (UniProt P62269),-0.014,0,-0.049,-0.061,0.148,-0.125,-0.04,-0.01,0.021,-0.067
RPS6KA1 isoform 2 (UniProt Q15418),-0.016,-0.187,0.033,0.078,0.004,0.016,0.046,0.071,-0.141,0.029
SKP1 (UniProt P63208),0.095,0.048,0.094,0.017,-0.052,-0.036,0.008,-0.032,-0.05,-0.021
RAC3 (UniProt P60763),0.025,-0.021,0.084,-0.004,-0.042,0.006,-0.006,-0.044,-0.037,-0.015
SDCBP (UniProt O00560),0.007,0.021,0.009,0.025,0.001,0.051,0.041,-0.176,-0.027,-0.039
RPS6KA2 isoform 2 (UniProt Q15349),-0.087,-0.229,0.159,0.011,0.009,0.037,0.026,0.023,-0.148,0.064
RDH13 (UniProt Q8NBN7),0.011,-0.082,0.045,0.078,-0.046,0.044,0.019,-0.01,-0.002,0.033
RIC8A isoform 3 (UniProt Q9NPQ8),0.074,-0.051,0.024,0.023,0.198,0.028,0.085,0.111,0.028,0.073
RMC1 (UniProt Q96DM3),0.037,0.001,-0.051,0.024,-0.031,0.061,0.031,0.021,-0.013,0.039
SCAF8 isoform 2 (UniProt Q9UPN6),0.048,0.002,-0.03,0.076,0,-0.001,0.004,-0.013,0.038,0.067
RPL31 (UniProt P62899),-0.005,0.01,-0.086,-0.075,0.168,-0.145,-0.15,0.092,0.031,-0.149
RAB5IF isoform 5 (UniProt Q9BUV8),0.044,0.01,-0.042,0.247,-0.143,0.047,0.012,0.244,-0.007,-0.003
RBBP6 (UniProt Q7Z6E9),-0.108,0.119,0.03,0.127,-0.051,0.008,0.068,-0.023,0.043,-0.018
RPL38 (UniProt P63173),0.032,0.017,-0.038,-0.045,0.075,-0.003,0.006,0.069,-0.054,-0.025
RNASET2 (UniProt O00584),0.007,0.026,0.033,0.027,-0.079,-0.019,0.004,0.001,-0.006,-0.013
SERINC1 (UniProt Q9NRX5),0.044,-0.048,0.372,-0.021,0.053,-0.083,-0.018,-0.874 (active),0.05,0.002
SLBP (UniProt Q14493),-0.012,-0.08,0.019,0.099,-0.218,0.028,0.057,0.024,0.055,0.06
RCC1 isoform 2 (UniProt P18754),0.197,-0.129,0.073,0.055,-0.027,0.13,0.104,0.111,0.087,0.053
SLC19A1 (UniProt P41440),0.112,-0.054,-0.019,-0.023,-0.107,0.002,-0.031,-0.018,0.007,-0.011
RAB33B (UniProt Q9H082),-0.028,-0.026,-0.028,-0.071,-0.004,-0.083,-0.038,-0.065,-0.012,0.031
RBM33 (UniProt Q96EV2),-0.024,-0.001,-0.014,0.014,0.021,-0.019,0.022,0.022,0.077,0.037
RELA (UniProt Q04206),0.013,0,0.016,0.014,0.028,0.014,0.067,0.021,0.015,0.013
RRAGB (UniProt Q5VZM2),0.013,0.018,0.011,-0.01,-0.071,0.001,0.028,-0.023,-0.044,-0.004
RNF187 (UniProt Q5TA31),-0.074,-0.102,0.048,-0.005,0.085,-0.106,0.039,0,0.036,0.041
SEPTIN5 (UniProt Q99719),0.026,0,0.007,0.003,-0.06,-0.015,-0.015,0.104,-0.006,-0.013
RARS2 (UniProt Q5T160),0.018,0.033,0.056,0.029,-0.027,0.019,0.05,-0.014,-0.037,0.017
